PubChem BioAssay (Tox21)
Inconclusive results are not listed. The source made the active and inactive calls. Unless noted, calls come from the whole dose curve; as a rule, active = well fitted curve in the direction sought with a large enough effect in the repeat runs; inconclusive = weak or mixed curves; inactive = no such curve, though single readings can be large; an effect the other way counts as inactive or inconclusive.

Legend:
[1] = qHTS assay to identify small molecule antagonists of the androgen receptor (AR) signaling pathway using the MDA cell line in the presence of 0.5 nM R1881 - cell viability counter screen (AID 1259242); note: nearly all actives have a fitted effect of over 45% in size; note: potency is the fitted concentration of half-maximal effect
Summary of the method: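 Viability of MDA-kb2 cells was multiplexed with the luciferase AR readout; after 16 hr with compounds and R1881 at 0.5 nM final, CellTiter-Fluor fluorescence was recorded.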

[2] = biological target: Androgen receptor (Homo sapiens) (UniProt P10275); experiment: qHTS assay to identify small molecule antagonists of the androgen receptor (AR) signaling pathway using the MDA cell line in the presence of 0.5 nM R1881 (AID 1259243); note: nearly all actives have a fitted effect of over 50% in size; note: potency is the fitted concentration of half-maximal effect
Chain of Androgen receptor (Homo sapiens) (P10275 whole entry, looked up): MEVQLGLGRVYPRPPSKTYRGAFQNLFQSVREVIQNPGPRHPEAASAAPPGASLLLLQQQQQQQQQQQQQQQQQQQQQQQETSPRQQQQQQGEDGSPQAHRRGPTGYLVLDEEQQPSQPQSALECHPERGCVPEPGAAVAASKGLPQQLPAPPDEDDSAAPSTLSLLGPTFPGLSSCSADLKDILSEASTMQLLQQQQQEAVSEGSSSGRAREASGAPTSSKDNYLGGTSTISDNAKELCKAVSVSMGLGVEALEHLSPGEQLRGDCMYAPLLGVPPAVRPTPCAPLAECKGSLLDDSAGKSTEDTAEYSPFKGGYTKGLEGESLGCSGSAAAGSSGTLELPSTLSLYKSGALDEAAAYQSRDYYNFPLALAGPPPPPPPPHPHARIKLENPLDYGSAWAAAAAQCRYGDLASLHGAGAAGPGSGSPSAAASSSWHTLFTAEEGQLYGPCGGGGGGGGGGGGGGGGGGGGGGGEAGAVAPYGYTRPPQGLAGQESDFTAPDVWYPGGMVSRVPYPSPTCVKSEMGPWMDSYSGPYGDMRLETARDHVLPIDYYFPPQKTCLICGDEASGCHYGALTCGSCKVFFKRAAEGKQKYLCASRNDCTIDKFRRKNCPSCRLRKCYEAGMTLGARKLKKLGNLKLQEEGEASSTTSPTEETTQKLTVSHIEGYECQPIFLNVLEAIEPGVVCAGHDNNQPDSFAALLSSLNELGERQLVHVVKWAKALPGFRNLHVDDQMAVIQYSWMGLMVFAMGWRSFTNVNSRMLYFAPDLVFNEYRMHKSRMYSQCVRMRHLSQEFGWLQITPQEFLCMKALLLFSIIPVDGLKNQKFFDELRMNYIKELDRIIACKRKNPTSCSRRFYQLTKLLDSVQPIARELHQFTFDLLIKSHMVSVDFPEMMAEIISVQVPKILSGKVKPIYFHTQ
Summary of the method: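 Reporter cells cultured without CO2 receive test chemicals, then 0.5 nM R1881 final; after 16 hr at 37C, ONE-Glo is added and light output recorded.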

[3] = biological target: Estrogen receptor (Homo sapiens) (UniProt P03372); experiment: qHTS assay to identify small molecule antagonists of the estrogen receptor alpha (ER-alpha) signaling pathway using the BG1 cell line in the presence of 0.1 nM 17-beta-estradiol (AID 1259244); note: nearly all actives have a fitted effect of over 50% in size
Chain of Estrogen receptor (Homo sapiens) (P03372 whole entry, looked up): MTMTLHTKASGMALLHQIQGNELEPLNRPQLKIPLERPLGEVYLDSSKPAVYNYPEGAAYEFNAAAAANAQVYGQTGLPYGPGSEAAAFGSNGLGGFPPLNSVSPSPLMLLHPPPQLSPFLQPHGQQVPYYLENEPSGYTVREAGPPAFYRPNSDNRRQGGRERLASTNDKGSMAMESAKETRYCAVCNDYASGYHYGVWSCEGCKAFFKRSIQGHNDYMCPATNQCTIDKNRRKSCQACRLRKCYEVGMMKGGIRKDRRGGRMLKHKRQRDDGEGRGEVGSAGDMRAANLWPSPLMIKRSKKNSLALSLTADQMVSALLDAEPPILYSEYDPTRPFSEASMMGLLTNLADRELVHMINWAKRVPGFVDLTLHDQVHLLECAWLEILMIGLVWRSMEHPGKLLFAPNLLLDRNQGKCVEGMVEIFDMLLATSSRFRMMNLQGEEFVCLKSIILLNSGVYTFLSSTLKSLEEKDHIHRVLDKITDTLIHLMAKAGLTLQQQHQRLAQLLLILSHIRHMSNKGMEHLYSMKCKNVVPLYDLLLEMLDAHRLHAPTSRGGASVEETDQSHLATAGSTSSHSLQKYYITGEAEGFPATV
Summary of the method: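 Estradiol at 0.1 nM (final) stimulates the endogenous ER-alpha of VM7Luc4E2 cells carrying an ERE-driven luciferase; compounds are co-incubated 22 h at 37C and luciferase output quantified by luminescence.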

[4] = qHTS assay to identify small molecule HDAC inhibitors (AID 1259364);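 note: wild-type HCT-116 cells with endogenous class I/II HDAC activity; top concentration of the series differs between compounds; nearly all actives have a fitted effect of over 45% in size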
Summary of the method: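 Read-out: luminescence of HDAC-Glo I/II reagent, 30 min RT, reflecting class I/II deacetylase activity in whole HCT-116 cells pre-exposed 2 h to DMSO-dissolved compounds.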

[5] = qHTS assay to identify small molecule HDAC inhibitors - cell viability counter screen (AID 1259365); note: series mostly up to about 92 µM; nearly all actives have a fitted effect of over 50% in size
Summary of the method: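 After overnight seeding at 1,500 cells per well, wild-type HCT-116 cultures took up compounds in DMSO for 2hr at 37 C. Viable cell content came from luminescence with CellTiter-Glo.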

[6] = qHTS assay to identify small molecule agonists of the sonic hedgehog signaling (Shh) pathway - cell viability counter screen (AID 1259366); note: nearly all actives have a fitted effect of over 50% in size; note: potency is the fitted concentration of half-maximal effect
Summary of the method: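 Same-well cytotoxicity read. Gli1-Luc reporter 3T3 cells; compounds 24hr, 37C/5% CO2; CellTiter-Fluor fluorescence.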

[7] = qHTS assay to identify small molecule agonists of the sonic hedgehog signaling (Shh) pathway (AID 1259368; calls by dose curve;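 note: NIH/3T3-derived 3T3Gli1-Luc cells carrying a stable Gli1-driven firefly luciferase reporter; series mostly up to about 92 µM; nearly all actives have a fitted effect of over 15% in size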)
Summary of the method: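 A Gli1 transcriptional response element controlled firefly luciferase in 3T3Gli1-Luc cells. Compounds and a positive control were added 4 hr after plating, and cells were incubated a further 24 hr at 37 C before luminescence detection.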

[8] = qHTS assay to identify small molecule agonists of the androgen receptor (AR) signaling pathway in the presence of an antagonist - cell viability counter screen (AID 1259379); note: nearly all actives have a fitted effect of over 25% in size; note: potency is the fitted concentration of half-maximal effect
Summary of the method: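 Seed MDA-kb2 at 3,000 cells/well; incubate 5 hr, 37C, 0% CO2. Add nilutamide to 3.0uM final, then pin compounds at 15 concentrations. Incubate 16 hr. Add CellTiter-Fluor at 15 hr, read fluorescence after 1 hr.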

[9] = qHTS assay to identify small molecule agonists of the estrogen receptor beta (ER-beta) signaling pathway - cell viability counter screen (AID 1259380); note: nearly all actives have a fitted effect of over 30% in size; note: potency is the fitted concentration of half-maximal effect
Summary of the method: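 CellTiter-Glo read, 30 min RT, same wells as bla assay; cells ER-beta-UAS-bla HEK293T; 16 hr compound, 37C; medium 2% charcoal-stripped FBS.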

[10] = biological target: Androgen receptor (Homo sapiens) (UniProt P10275); experiment: qHTS assay to identify small molecule agonists of the androgen receptor (AR) signaling pathway in the presence of an antagonist (AID 1259381; calls by dose curve; note: nearly all actives have a fitted effect of over 15% in size)
Summary of the method: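 Test compounds at 15 concentrations were incubated for 16hr with MDA-kb2 reporter cells in presence of 3.0uM nilutamide (final). Signal: ONE-Glo luciferase luminescence.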

[11] = qHTS assay to identify small molecule antagonists of the estrogen receptor beta (ER-beta) signaling pathway - cell viability counter screen (AID 1259382); note: nearly all actives have a fitted effect of over 55% in size; note: potency is the fitted concentration of half-maximal effect
Summary of the method: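 In this multiplexed counter screen, cells were seeded at 2,000 per well in medium with 2% charcoal-stripped FBS and incubated 6 hr before compound and 1nM final E2 were added. Sixteen hours later, ATP-based luminescence reported viability.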

[12] = biological target: Estrogen receptor (Homo sapiens) (UniProt P03372); experiment: qHTS assay to identify small molecule agonists of the estrogen receptor alpha (ER-alpha) signaling pathway in the presence of an antagonist (AID 1259383; calls by dose curve; note: top concentration of the series differs between compounds; nearly all actives have a fitted effect of over 15% in size)
Summary of the method: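 Stably transfected VM7Luc4E2 reporter cells, kept 5 days in charcoal-stripped serum, received ICI-182,780 at 10.0nM final before compound addition. Following 22hr incubation at 37C and 5% CO2, luciferase signal was read by luminescence.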

[13] = qHTS assay to identify small molecule agonists or antagonists of the thyroid stimulating hormone receptor (TSHR) signaling pathway - wild type cell line counter screen (AID 1259384; calls by dose curve)
Summary of the method: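 Wild-type HEK293 cells were plated 18 h at 37 C/5% CO2, pin-dosed with compound plus Ro20-1724 medium, held 30 min at room temperature, then given cAMP-d2 and anti-cAMP-cryptate; fluorescence was read after 1 h. Fifteen concentrations, triplicate.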

[14] = biological target: Thyrotropin receptor (Homo sapiens) (UniProt P16473); experiment: qHTS assay to identify small molecule antagonists of the thyroid stimulating hormone receptor (TSHR) signaling pathway (AID 1259385; calls by dose curve; note: nearly all actives have a fitted effect of over 20% in size; note: potency is the fitted concentration of half-maximal effect)
Chain of Thyrotropin receptor (Homo sapiens) (P16473 whole entry, looked up): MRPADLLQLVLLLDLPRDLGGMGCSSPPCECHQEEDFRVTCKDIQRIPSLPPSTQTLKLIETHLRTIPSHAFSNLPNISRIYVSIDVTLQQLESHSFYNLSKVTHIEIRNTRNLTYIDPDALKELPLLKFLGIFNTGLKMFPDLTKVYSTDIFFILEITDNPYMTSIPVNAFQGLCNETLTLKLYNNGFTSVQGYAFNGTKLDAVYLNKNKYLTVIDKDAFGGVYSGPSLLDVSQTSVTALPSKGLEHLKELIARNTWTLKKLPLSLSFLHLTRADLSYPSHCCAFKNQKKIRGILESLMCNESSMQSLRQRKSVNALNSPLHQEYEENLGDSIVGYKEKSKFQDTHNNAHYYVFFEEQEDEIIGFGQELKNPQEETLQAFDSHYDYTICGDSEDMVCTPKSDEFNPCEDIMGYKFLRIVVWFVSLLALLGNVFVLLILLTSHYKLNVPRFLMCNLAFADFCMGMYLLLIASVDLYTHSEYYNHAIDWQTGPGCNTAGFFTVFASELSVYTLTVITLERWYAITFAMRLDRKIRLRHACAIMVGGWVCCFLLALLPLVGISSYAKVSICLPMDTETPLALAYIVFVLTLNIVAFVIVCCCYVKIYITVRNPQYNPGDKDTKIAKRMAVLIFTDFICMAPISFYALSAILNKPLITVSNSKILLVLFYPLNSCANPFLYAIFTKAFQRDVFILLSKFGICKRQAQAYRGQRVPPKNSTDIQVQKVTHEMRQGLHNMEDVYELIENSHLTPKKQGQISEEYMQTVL
Summary of the method: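 TSHR-HEK293 cells were plated and held 18 h at 37C/5% CO2, then given compound plus Ro20-1724 and stimulated with TSH at 1.5 ng/mL final. After 30 min at room temperature, cAMP was detected with cAMP-d2/anti-cAMP-cryptate (1 h) by fluorescence.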

[15] = qHTS assay to identify small molecule agonists of the estrogen receptor alpha (ER-alpha) signaling pathway in the presence of an antagonist - cell viability counter screen (AID 1259386);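 note: cells exposed to compounds for 22 h at 37 °C before the viability read; nearly all actives have a fitted effect of over 30% in size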; note: potency is the fitted concentration of half-maximal effect
Summary of the method: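 Viability counter screen using VM7Luc4E2 (full-length ER-alpha, four ERE-luciferase). The cells were treated with compounds alongside ICI-182,780 10.0nM for 22hr, and live-cell protease fluorescence was quantified with CellTiter-Fluor.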

[16] = qHTS assay to identify small molecule antagonists of the sonic hedgehog signaling (Shh) pathway - cell viability counter screen (AID 1259367); note: nearly all actives have a fitted effect of over 55% in size; note: potency is the fitted concentration of half-maximal effect
Summary of the method: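 After a 4 hr settling period, 3T3 Gli1-Luc cells were treated with DMSO-dissolved chemicals and conditioned medium, kept 24 hr at 37C in 5% CO2, and assayed for viability by CellTiter-Fluor fluorescence following 1 hr reagent incubation.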

[17] = qHTS assay to identify small molecule antagonists of the sonic hedgehog signaling (Shh) pathway (AID 1259369; calls by dose curve; note: nearly all actives have a fitted effect of over 45% in size; note: potency is the fitted concentration of half-maximal effect)
Summary of the method: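 For antagonist detection, the reporter line received test compounds together with conditioned medium, incubated 24hr at 37 C, 5% CO2, then luminescence was recorded following 30min room-temperature luciferase reagent incubation.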

[18] = biological target: Estrogen receptor beta (Homo sapiens) (UniProt Q92731); experiment: qHTS assay to identify small molecule agonists of the estrogen receptor beta (ER-beta) signaling pathway (AID 1259377; active = well fitted activation curve with a large enough effect in the signal ratio in the repeat runs, not every such curve was filed as active; the % refers to the signal ratio)
Chain of Estrogen receptor beta (Homo sapiens) (Q92731 whole entry, looked up): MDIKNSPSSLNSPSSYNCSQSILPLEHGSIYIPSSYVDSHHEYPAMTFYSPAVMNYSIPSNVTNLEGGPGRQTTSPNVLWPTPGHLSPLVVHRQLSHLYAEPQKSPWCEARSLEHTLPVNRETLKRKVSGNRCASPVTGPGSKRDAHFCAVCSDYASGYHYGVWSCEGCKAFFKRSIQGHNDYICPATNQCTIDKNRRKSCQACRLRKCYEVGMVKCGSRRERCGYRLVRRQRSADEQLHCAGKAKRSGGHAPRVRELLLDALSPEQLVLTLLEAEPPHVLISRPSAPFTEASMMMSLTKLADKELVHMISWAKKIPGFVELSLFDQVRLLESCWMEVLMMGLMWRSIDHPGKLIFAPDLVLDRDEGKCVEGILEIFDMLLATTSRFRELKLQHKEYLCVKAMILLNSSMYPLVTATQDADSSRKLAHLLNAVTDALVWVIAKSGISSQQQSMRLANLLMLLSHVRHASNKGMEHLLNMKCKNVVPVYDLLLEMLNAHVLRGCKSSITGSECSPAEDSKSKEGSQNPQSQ
Summary of the method: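 Read-out: beta-lactamase FRET fluorescence. Cell line: ER-beta-UAS-bla HEK293T in 2% charcoal-stripped FBS. Exposure: 16 hr at 37C. Substrate step: 2 h at room temperature.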

[19] = biological target: Estrogen receptor beta (Homo sapiens) (UniProt Q92731); experiment: qHTS assay to identify small molecule antagonists of the estrogen receptor beta (ER-beta) signaling pathway (AID 1259378; active = well fitted inhibition curve with a large enough effect in the signal ratio in the repeat runs, not every such curve was filed as active; the % refers to the signal ratio)
Summary of the method: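 ER-beta-UAS-bla HEK293T (GripTite) cells in 2% charcoal-stripped FBS medium were preincubated 6 hr at 37C, dosed with compound, then stimulated with 1 nM E2 (final) for 16 hr; beta-lactamase reporter read by B/G FRET fluorescence after 2 hr substrate loading.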

[20] = qHTS assay to identify small molecule phospholipidosis (PLD) inducers (AID 1259344; active = well fitted curve in the direction sought with a large enough effect; an effect the other way counts as inactive or inconclusive)
Summary of the method: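 HepG2 cells grown on collagen I take up LipidTOX Red while exposed to compound for 24 h; after fixation they are imaged at 20x and pit metrics are extracted.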

Measured: Potency

CCCCCC[C@@H](O)C/C=C\CCCCCCCC(=O)OC
not listed: [16] | [17] | [18] | [19] | [20]
inactive: all other assays above

CCCCCCCCCCCCCCCCOS(=O)(=O)O
active: [9] 33.5 µM
not listed: [3] | [11] | [14] | [20]
inactive: all other assays above

CCCCCCCCCc1ccc(OCCOCCO)cc1
inactive: [20] | [4] | [5] | [7] | [18] | [10] | [13]
active: [1] 5.74 µM | [2] 2.28 µM | [17] 8.1 µM | [8] 5.74 µM | [9] 20.4 µM | [14] 25.6 µM | [15] 22.8 µM

Cc1cccc(C)c1OCC(=O)N[C@@H](Cc1ccccc1)[C@@H](O)C[C@H](Cc1ccccc1)NC(=O)[C@H](C(C)C)N1CCCNC1=O
active: [2] 23.7 µM | [6] 15 µM | [16] 23.7 µM | [17] 29.8 µM | [9] 23.7 µM | [11] 23.7 µM | [15] 29.8 µM
not listed: [3] | [7] | [8] | [18] | [19]
inactive: all other assays above

Cc1cccc(Nc2ccccc2)c1
active: [2] 24.3 µM
not listed: [3] | [12] | [18] | [19] | [20]
inactive: all other assays above

COc1ccc(-c2nc3ccc(C4=NNC(=O)CC4C)cc3[nH]2)cc1 (stereo unspecified)
active: [17] 8.41 µM
not listed: [4] | [7] | [14] | [16] | [19]
inactive: all other assays above

CN(C)CCOC(c1ccccc1)c1ccc(Br)cc1 (stereo unspecified)
active: [17] 2.11 µM | [9] 23.7 µM
not listed: [6] | [11] | [18] | [19] | [20]
inactive: all other assays above

CCOC(=O)C(=O)CCc1ccccc1
not listed: [5] | [13] | [14] | [20]
inactive: all other assays above
